This is an account of results in PubChem BioAssay (NCATS).

Values joined by “and” are separate entries in the source; they are usually repeats but may differ in a detail not shown here. Equal entries are not always repeated. Inconclusive results are not listed. A number with no mark means an inactive call. Active and inactive are the calls of the source. Calls follow the shape of the dose curve; as a rule, active = well fitted curve in the direction sought with a large enough effect; inconclusive = small, poorly fitted or top-dose-only effect, or another doubt; inactive = no such curve, though single readings can be large; an effect the other way counts as inactive or inconclusive.

The nature of assay [1]: Quantitative highthroughput screen to assess conditional lethalithy of NOMO1 cells grown in Human Plasma-Like Medium with dialyzed fetal bovine serum (HPLM+ds) (AID 1963878). Also: nearly all actives have a fitted effect of over 35% in size. Also: potency is read from the fitted curve at half-maximal effect.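 As to viability: 100% = DMSO wells and 0% = empty wells on each plate.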 The gist of the method: (§1)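 Each medium arm—HPLM with 10% dialyzed FBS, or RPMI1640 with 5 mM glucose and 10% untreated or dialyzed FBS—was screened against an 11-point, 3-fold compound titration for 48 h at 37 °C, with CellTiter-Glo luminescence as endpoint.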

Assay [2] can be described thus: Quantitative highthroughput screen to assess conditional lethalithy of P12 Ichikawa cells grown in Human Plasma-Like Medium with dialyzed fetal bovine serum (HPLM+ds) (AID 1963879). Also: nearly all actives have a fitted effect of over 35% in size. Also: potency is read from the fitted curve at half-maximal effect. As to viability: series mostly up to about 46 µM. Particulars: Potency: viability. A digest of the protocol:
as §1

Assay [3] is described as follows: Quantitative highthroughput screen to assess conditional lethalithy of SEM cells grown in Human Plasma-Like Medium with dialyzed fetal bovine serum (HPLM+ds) (AID 1963882). Also: nearly all actives have a fitted effect of over 35% in size. Also: potency is read from the fitted curve at half-maximal effect. As to viability: series mostly up to about 46 µM. The gist of the method: as §1
A short description of assay [4]: Quantitative highthroughput screen to assess conditional lethalithy of SEM cells grown in RPMI1640 with unreated serum (RPMI+s) (AID 1963883). Also: nearly all actives have a fitted effect of over 35% in size. Also: potency is read from the fitted curve at half-maximal effect.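 As to viability: 100% = DMSO wells and 0% = empty wells without cells.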 The gist of the method: as §1
A short description of assay [5]: Quantitative highthroughput screen to assess conditional lethalithy of SEM cells grown in RPMI1640 with dialyzed fetal bovine serum (RPMI+ds) (AID 1963884). Also: nearly all actives have a fitted effect of over 35% in size. Also: potency is read from the fitted curve at half-maximal effect.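 As to viability: series mostly up to about 46 µM; 100% = DMSO control wells and 0% = empty wells without cells.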 The gist of the method: as §1
Assay [6] in a line: Quantitative highthroughput screen to assess conditional lethalithy of NOMO1 cells grown in RPMI1640 with dialyzed fetal bovine serum (RPMI+ds) (AID 1963877). Also: nearly all actives have a fitted effect of over 30% in size. Also: potency is read from the fitted curve at half-maximal effect.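 As to viability: series mostly up to about 46 µM; 100% = DMSO control wells and 0% = empty wells.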 The gist of the method:
as §1

A short description of assay [7]: Quantitative highthroughput screen to assess conditional lethalithy of P12 Ichikawa cells grown in RPMI1640 with dialyzed fetal bovine serum (RPMI+ds) (AID 1963880). Also: nearly all actives have a fitted effect of over 35% in size. Also: potency is read from the fitted curve at half-maximal effect.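 As to viability: 100% = DMSO wells and 0% = empty wells on each plate.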 The following applies: Potency: P12-Ichikawa viability. A digest of the protocol:
as §1

Assay [8] can be described thus: Cellular viability qHTS for adrenocortical cancer (ACC) cell line SW-13 (AID 1963989). Also: nearly all actives have a fitted effect of over 65% in size. Also: potency is read from the fitted curve at half-maximal effect.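 As to activity (max response): cells grown in serum-free medium with ITS supplement; % is scaled to controls: 0 for no effect and ±100 for the full control effect.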 The following applies: SW-13 ACC cells viability, CellTiter-Glo, 48 h; activity (max response): active compounds read low. A digest of the protocol:
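IC50 and maximal-response values come from four-parameter logistic fits of titration data. SW-13 cells in serum-free medium received compounds (up to 46 uM final) for 48 h before CellTiter-Glo luminescence.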

Assay [9] is described as follows: Quantitative highthroughput screen to assess conditional lethalithy of P12 Ichikawa cells grown in RPMI1640 with untreated serum (RPMI+s) (AID 1963881). Also: nearly all actives have a fitted effect of over 35% in size. Also: potency is read from the fitted curve at half-maximal effect.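 As to viability: series mostly up to about 46 µM; 100% = DMSO wells and 0% = empty wells without cells.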 The following applies: Potency: viability. A digest of the protocol: as §1
The nature of assay [10]: Cellular viability qHTS for adrenocortical cancer (ACC) cell line NCI-H295R (AID 1963990).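 Also: 0% = DMSO only wells and -100% = full killing with cytotoxic reference compound; nearly all actives have a fitted effect of over 60% in size.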 A digest of the protocol: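 Adrenocortical carcinoma cells, suspended at 300 000 cells/mL in serum-free DMEM plus ITS, rested overnight before pin transfer of compound. After two days' incubation, ATP-dependent luminescence was recorded and curve-fitted.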
For orientation: In qHTS, concentration-response curves come from the screen itself.

As to `N#Cc1ccc(COC[C@H]2O[C@@H](n3c(NCc4ccc(Cl)c(Cl)c4)nc4c(N)ncnc43)[C@@H](O)[C@@H]2O)cc1`, the Potency in assay [1] is 7.43 µM (active). Besides, the Potency entry in assay [2] and in assay [3] was “inactive” in each case.

With `C[C@H](NCc1ccc(OCc2cccc(F)c2)cc1)C(N)=O`, the Potency in assay [1] is 20.9 µM (active); in [2] it was 23.5 µM (active); in assay [3] it was 0.469 µM (active); in assay [4] it was 0.662 µM (active); in assay [5], 0.332 µM (active).

For `CCOC(=O)[C@H](CCc1ccccc1)N[C@@H](C)C(=O)N1[C@@H](C(=O)O)C[C@H]2CCC[C@@H]21`, the Potency in assay [6] was 23.5 µM (active); in assay [1] it was 23.5 µM (active); in assay [4], 20.9 µM (active).

Consider `CCOc1cc(N)c(Cl)cc1C(=O)NCC1CN(Cc2ccc(F)cc2)CCO1` (configuration not stated), for which the Potency result in assay [6], in assay [2], in [7], in assay [3], in assay [4] and in assay [5] was “inactive” each time. Moreover, the activity (max response) in assay [8] is -20% and -11.9%.

As for `CON(C)C(=O)N1N=C(c2cc(F)ccc2F)S[C@]1(CCCN)c1ccccc1`, the Potency entry in assay [1], in assay [7], in assay [9], in assay [3], in assay [4] and in assay [5] was “inactive” each time.

In the case of `O=C(Nc1ccccc1)Nc1ccc(-c2ccc(C(=O)[C@H]3CCC[C@H]3C(=O)O)cc2)cc1`, the Potency in assay [6] was 6.62 µM (active). In addition, the Potency entry in assay [2], in assay [9], in assay [3], in [4] and in assay [5] was “inactive” in each case.

As to `COc1ccc(-c2coc3cc(O)ccc3c2=O)cc1`, the Potency result in assay [6], in assay [2], in [7], in assay [9], in [3] and in [4] was “inactive” each time. Also, the Potency result in [5] is “inactive”.

For `CC(C=CC=C(C)C=CC1=C(C)CCCC1(C)C)=CC=CC=C(C)C=CC=C(C)C=CC1=C(C)CCCC1(C)C`, the Potency result in assay [1], in assay [2], in assay [7], in assay [9], in assay [4] and in assay [5] was “inactive” throughout.

Consider `CCCCN1CCC(CNC(=O)c2c3n(c4ccccc24)CCCO3)CC1`, for which the Potency entry in [6], in assay [4] and in assay [5] was “inactive” throughout. Besides, in assay [2], the Potency is 18.7 µM (active).

Take `COCCCCC(=NOCCN)c1ccc(C(F)(F)F)cc1`: the Potency in [1] is 18.7 µM (active). The Potency entry in [2] is “inactive”.

`NC(=O)N1c2ccccc2CC(=O)c2ccccc21`: the Potency entry in assay [6], in [2], in assay [7], in [9], in assay [3] and in assay [4] was “inactive” each time. For the same compound, the Potency result in [5] is “inactive”.

Regarding `CNC(=O)c1ccc(N2C(=S)N(c3cnc(C#N)c(C(F)(F)F)c3)C(=O)C23CCC3)cc1F`, the Potency in assay [6] was 2.35 µM (active). The Potency result in assay [2], in assay [7], in assay [9], in assay [3], in assay [4] and in assay [5] was “inactive” in each case.

As to `CON=C(C(=O)N[C@@H]1C(=O)N2C(C(=O)OCOC(=O)C(C)(C)C)=C(C=Cc3scnc3C)CS[C@H]12)c1csc(N)n1`, the figures for the Potency in assay [7], in assay [9] and in assay [4] were 16.6 µM (active), 14.8 µM (active) and 9.35 µM (active), respectively. The Potency entry in assay [3] is “inactive”.

With `COc1cc2nc(N(C)CCCNC(=O)C3CCCO3)nc(N)c2cc1OC` (configuration not stated), the Potency entry in [2], in assay [9], in [3], in assay [5] and in assay [10] was “inactive” each time.

Take `COc1ccc(Cc2nccc3cc(OC)c(OC)cc23)cc1OC`: the Potency result in assay [2], in [9] and in [3] was “inactive” throughout.

`CCOC(=O)N1CCN([N+]([O-])=NOc2ccc([N+](=O)[O-])cc2[N+](=O)[O-])CC1`: the results for the Potency in [9], in [4] and in [5] were 23.5 µM (active), 4.18 µM (active) and 4.69 µM (active), respectively.

On to `CC1(C)C(=O)N(CCN2CCC(C(=O)c3ccc(F)cc3)CC2)c2ccccc21`, for which the Potency entry in [2], in assay [9], in assay [3] and in assay [5] was “inactive” throughout.

With `Fc1ccc([C@@H]2CCNC[C@H]2COc2ccc3c(c2)OCO3)cc1`, the Potency in assay [9], in [3], in assay [4] and in assay [5] was 14.8 µM (active) in each case. Further, the activity (max response) in assay [8] was -15.4%.

On to `Cc1ccc(N(CC2=NCCN2)c2cccc(O)c2)cc1`, for which the Potency entry in [2], in [9], in assay [4] and in [10] was “inactive” in each case. In addition, in assay [8], the Potency is 23.1 µM (active) and 25.1 µM (active).

For the compound `CNC(=O)c1ccc(Nc2cc(Nc3ccccc3S(=O)(=O)C(C)C)c3cc[nH]c3n2)nc1`, the Potency in [2] is 2.35 µM (active); in assay [9], 1.87 µM (active); in [4], 1.48 µM (active); in assay [5], 1.05 µM (active).

With `Cc1csc(-c2nnc(Nc3ccc(Oc4ncccc4-c4ccnc(N)n4)cc3)c3ccccc23)c1`, the Potency was 0.0105 µM (active) in [2] and 0.0166 µM (active) in [4]. Besides, in [8], the activity (max response) is -17.7%. For the same compound, the Potency result in assay [10] was “inactive”.

On to `N#CC(=C(N)Sc1ccc(N)cc1)c1ccccc1C(F)(F)F`, for which the Potency result in [7] is “inactive”. Further, the Potency in assay [9] is 2.96 µM (active).

As to `COc1ccc(-c2oc3cc(OC)ccc3c2C(=O)c2ccc(C#N)cc2)cc1`, the Potency was 2.96 µM (active) in [7] and 1.32 µM (active) in assay [9]. Also, the Potency result in assay [4] and in assay [5] was “inactive” each time.

For `O=S(=O)(N=Cc1c(O)ccc2ccccc12)c1cccs1`, the Potency in assay [2] is 16.6 µM (active). For the same compound, the Potency result in [7], in [9] and in assay [5] was “inactive” throughout.

With `CCC(=C(c1ccc(O)cc1)c1ccc(OCCNC)cc1)c1ccccc1`, the Potency in assay [3] is 13.2 µM (active); in assay [4] it was 7.43 µM (active).
